For experiment [1], the target named is Bromodomain-containing protein 4 (Homo sapiens) (UniProt O60885). The settings on record: Compound concentration 20.0 uM, Protein concentration 2.0 uM, Result type QC Liability.
The target of experiment [2] is T1, Transcription intermediary factor 1-alpha (Homo sapiens) (UniProt O15164).
T1 sequence (whole entry): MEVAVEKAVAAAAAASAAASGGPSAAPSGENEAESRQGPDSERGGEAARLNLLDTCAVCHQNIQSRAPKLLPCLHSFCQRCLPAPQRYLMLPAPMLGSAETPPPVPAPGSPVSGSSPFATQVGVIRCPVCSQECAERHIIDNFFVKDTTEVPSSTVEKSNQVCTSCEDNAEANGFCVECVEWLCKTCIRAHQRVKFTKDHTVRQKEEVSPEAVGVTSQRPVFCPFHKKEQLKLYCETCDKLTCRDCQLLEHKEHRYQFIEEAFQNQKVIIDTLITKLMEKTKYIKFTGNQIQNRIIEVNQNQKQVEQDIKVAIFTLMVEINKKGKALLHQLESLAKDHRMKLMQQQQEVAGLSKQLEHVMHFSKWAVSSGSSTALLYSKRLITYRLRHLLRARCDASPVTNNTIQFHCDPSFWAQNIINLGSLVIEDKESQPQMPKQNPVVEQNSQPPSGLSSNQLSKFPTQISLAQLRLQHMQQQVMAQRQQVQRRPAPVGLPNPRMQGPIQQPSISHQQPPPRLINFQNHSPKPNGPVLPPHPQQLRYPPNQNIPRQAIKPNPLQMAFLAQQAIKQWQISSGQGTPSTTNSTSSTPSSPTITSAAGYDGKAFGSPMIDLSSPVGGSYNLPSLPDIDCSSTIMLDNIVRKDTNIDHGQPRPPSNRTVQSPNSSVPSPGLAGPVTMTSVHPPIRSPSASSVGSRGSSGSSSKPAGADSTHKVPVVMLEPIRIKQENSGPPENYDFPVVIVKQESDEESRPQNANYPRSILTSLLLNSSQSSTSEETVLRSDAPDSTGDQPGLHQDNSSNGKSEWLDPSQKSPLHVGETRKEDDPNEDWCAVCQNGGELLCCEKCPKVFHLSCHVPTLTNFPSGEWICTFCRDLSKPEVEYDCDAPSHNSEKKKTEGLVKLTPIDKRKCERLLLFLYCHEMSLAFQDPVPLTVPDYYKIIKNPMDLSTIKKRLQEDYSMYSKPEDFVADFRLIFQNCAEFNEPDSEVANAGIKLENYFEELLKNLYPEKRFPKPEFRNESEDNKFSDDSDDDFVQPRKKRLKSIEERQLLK
The settings on record: Compound concentration 20.0 uM, Protein concentration 2.0 uM, Result type QC Liability.

These results are taken from ChEMBL document CHEMBL5308504, “Tm Shift (DSF) assay results for EUbOPEN Chemogenomics Library” (2023).

Several values for one entry are separate records, joined by “and”; a condition that tells them apart may be missing. Identical values can stand only once.

One may read the ΔTm as the shift of the melting midpoint relative to a reference. Consider `O=C(Nc1cccc(C(F)(F)F)c1)c1cccc(-n2cc(-c3ccco3)nn2)c1`, for which the shift in melting temperature (ΔTm) in experiment [1] is -12.8 °C; in experiment [2], -0.66 °C.
On the same counts, the results for `CCOC(=O)C1Cc2ccccc2CN1C(=O)c1ccc(SC)s1` (centres undefined) are -2.7 °C and -3.41 °C.
Turning to `CCc1ccc(N(CC(C)C)S(=O)(=O)c2ccc(OCC3CCOCC3)c(CO)c2)cc1`, the values for the ΔTm in experiment [1] and in experiment [2] were -3.99 °C and -0.46 °C, respectively.
On the same counts, the results for `CNS(=O)(=O)c1ccc(N(C)C)c(Nc2ncnc3cc(OC)c(OC)cc23)c1` are -3.63 °C and -2.8 °C.
For `CN(C)C(=O)Cn1cc(-c2nc([C@@](C)(c3ccc(-c4cnc(N)nc4)cc3)C3CC3)no2)cn1` the same measures were -1.9 °C and 0.31 °C.
On to `COCc1nc2cnc3cc(-c4c(C)noc4C)c(OC[C@H]4CCNC4)cc3c2n1[C@H](C)c1ccccc1`, for which the ΔTm in experiment [2] is -1.74 °C.
As to `Cc1c(CN2CCC3(CC2)CN(c2ncnc4sc(CC(F)(F)F)cc24)C3)ccc2c1cc(C#N)n2CC(N)=O`, the ΔTm in experiment [1] amounted to 1.17 °C; in experiment [2] it was 0.7 °C.
For `CC(C)N1CCN(Cc2cnc(-c3cc(-c4cccc5[nH]ccc45)cc4[nH]ncc34)o2)CC1`, the thermal shift (ΔTm) is 0 °C in experiment [1] and -2.06 °C in experiment [2].
Consider `CCOc1cc(CC(=O)N[C@@H](CC(C)C)c2ccccc2N2CCCCC2)ccc1C(=O)O`, for which the figures for the ΔTm in experiment [1] and in experiment [2] were -0.4 °C and -1.24 °C, respectively.
For `COc1ccc(Br)cc1S(=O)(=O)NC(=O)/C=C/c1cc(Cl)ccc1Cc1ccc2ccccc2c1` the same measures were -4.74 °C and -0.55 °C.
Consider `CCCCCCCN(CCc1ccc(SC(C)(C)C(=O)O)cc1)C(=O)Nc1ccc(F)cc1F`, for which the ΔTm in experiment [1] was -1.9 °C; in experiment [2] it was -3.36 °C.
On the same counts, the results for `NCCCc1c(C(=O)O)[nH]c2ccc(C(=O)Nc3ccccc3)cc12` are -2.73 °C and -4.02 °C.
On the same counts, the results for `Cn1ccc(Cn2cnc(-c3ccc(F)cc3)c2-c2ccnc3[nH]ccc23)n1` are -1.68 °C and -3.2 °C.
For the compound `C[C@@H]1CCNC(=O)c2cc3ccc(C(=O)Nc4nc5ccccc5n4CCCN(C)C)cc3n21`, the ΔTm in experiment [1] was -0.87 °C; in experiment [2] it was -0.45 °C.
As to `C[S+](C)[O-]`, the ΔTm in experiment [1] was 0 °C (2×) and -2.05 °C; in experiment [2] it was 0 °C (2×) and -2.19 °C.
With `CCOC(=O)c1ccc(CN(Cc2ccc(-c3cccc(S(C)(=O)=O)c3)cc2)S(=O)(=O)c2c(C)cc(C)cc2C)o1`, the thermal shift (ΔTm) in experiment [1] is -4.78 °C; in experiment [2], 0.5 °C.
On to `CC(=O)c1c(C)c2cnc(Nc3ccc(N4CCNCC4)cn3)nc2n(C2CCCC2)c1=O`, for which the ΔTm in experiment [1] is -1.52 °C and 0.07 °C; in experiment [2] it was -1.97 °C and -2.09 °C.
For `COc1ccccc1[C@@H]1CNCCC12CCN(C(=O)[C@](OC)(c1ccccc1)C(F)(F)F)CC2`, the figures for the ΔTm in experiment [1] and in experiment [2] were -0.33 °C and 0.2 °C, respectively.
As to `COc1cc(OC)cc(-c2cc3cnc(N)nc3nc2NC(=O)NC(C)(C)C)c1`, the ΔTm in experiment [1] was -2.72 °C and 0.27 °C; in experiment [2], -2.2 °C and -1.8 °C.
For `CCNC(=O)c1ccc2c(c1)NC(=O)/C2=C(\Nc1ccc(CN(C)C)cc1)c1ccccc1`, the shift in melting temperature (ΔTm) in experiment [2] was 0.37 °C and -3.62 °C.
As to `Cn1c(C2(NC(=O)c3ccc4c(C5CCCC5)c(-c5ncc(Br)cn5)n(C)c4c3)CCC2)nc2ccc(/C=C/C(=O)O)cc21`, the shift in melting temperature (ΔTm) in experiment [1] was 0 °C and -4.93 °C; in experiment [2] it was 0.68 °C and -0.65 °C.
Regarding `CC(C)S(=O)(=O)c1ccccc1Nc1nc(N[C@@H]2CCCN(CCCCCCCNC(=O)COc3cccc4c3C(=O)N(C3CCC(=O)NC3=O)C4=O)C2)ncc1Cl` (some centres undefined), the results for the shift in melting temperature (ΔTm) in experiment [1] and in experiment [2] were 1.89 °C and 0 °C, respectively.
Turning to `CNC(=O)c1cc(C(=O)N[C@H]2[C@@H]3COC[C@@H]32)cc2c1O[C@H](CF)[C@H]2c1ccccc1`, in experiment [2], the shift in melting temperature (ΔTm) is -2.73 °C.
As for `NC(=O)c1ccccc1Nc1nc(-c2ccc(N3CCOCC3)cc2)cc2ncccc12`, the ΔTm in experiment [1] is -2.32 °C; in experiment [2] it was -2.3 °C.
On the same counts, the results for `CC[C@@H](C(=O)OC)n1c(=O)c2ccccc2n(Cc2cn(C)c3cccc(C)c23)c1=O` are 1.22 °C and 0.71 °C.
As for `COc1cc(O)c(C(CC(=O)N2C[C@H](C)C[C@H](C)C2)c2ccc3c(c2)OCO3)c(OC)c1` (some centres undefined), the shift in melting temperature (ΔTm) in experiment [1] is 0.54 °C; in experiment [2], -3.38 °C.
In the case of `COc1ccc2c(O[C@@H]3C[C@H]4C(=O)N[C@]5(C(=O)O)CC5/C=C\CCCCC[C@H](NC(=O)OC5CCCC5)C(=O)N4C3)cc(-c3csc(NC(=O)C(C)C)n3)nc2c1C` (some centres undefined), the ΔTm in experiment [2] was 0.14 °C [middle of 4 runs].
Same read-out and setting: the same measure for `CNC(=O)c1cc(C(=O)N[C@H]2[C@@H]3COC[C@@H]32)cc2c1O[C@@H](CF)[C@@H]2c1ccccc1`: -2.85 °C; for `COc1ccccc1S(=O)(=O)Nc1ccc2c(c1)CN(C)C(=O)N2`: -1.03 °C.
For `N#Cc1ccc(C#CC[C@@H](C#N)NC(=O)[C@H]2CCCCN2)cc1F`, the shift in melting temperature (ΔTm) was -1.11 °C in experiment [1] and 0.64 °C in experiment [2].
Consider `C=CC(=O)Nc1cccc(C(=O)Nc2ccc(Nc3cc(-c4c(-c5ccc(F)cc5)nc(SC)n4C)ccn3)cc2)c1`, for which the ΔTm in experiment [1] was -0.7 °C; in experiment [2], -0.89 °C.
For `CCNc1ccc(-c2nn(-c3ccccc3C)c3c2C(C)Cc2nc(NC(=O)OC)sc2-3)cn1` (centres undefined) the same measures were -2.96 °C and -3.54 °C.
On the same counts, the results for `CCc1ncnc(N2CCN(C(C)=O)CC2)c1C#Cc1ccc(N)nc1` are -1.64 °C and -3.55 °C.
On the same counts, the results for `CNc1[nH]c(Nc2ccc(C(=O)N3CCOCC3)cc2OC)nc2ncc(Cl)c1-2` are -0.77 °C and -2.36 °C.
Turning to `O=C(Nc1ccc(N2CCC(C(=O)N3CCOCC3)CC2)cc1)c1cnc(Oc2ccccc2)nc1`, the ΔTm in experiment [1] is -0.8 °C; in experiment [2], -0.59 °C.
